Here are results for six compounds from PubChem BioAssay.

Assay [1] in a line: Wnt pathway potentiators raising nuclear beta-catenin – imaging, WNT3A-conditioned medium, mouse C2C12, NPC library, primary screen (AID 1117326; in the data active = nuclear beta-catenin stimulation mostly above about 4.2%, no sharp cut-off; inactive = mostly below about 10%). The note with it: stronger effect = higher value.
Assay [2] is described as follows: stimulators of insulin release from INS-1E, primary screen, cell-based, 5 mM glucose, NPC library (AID 1117329;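 active = compound raises insulin release from rat beta cells at 5 mM glucose, no numeric limit stated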). The following applies: rat INS-1E insulin secretion, at 10 µM, stronger effect = higher value.
The nature of assay [3]: growth inhibition of GSK3B-pretreated HCT116 cells – cell-based, CellTiter-Glo, 0.2 to 20 µM (AID 1117336;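 active = compounds lowering colon cancer cell viability after pretreatment blocking the GSK3B kinase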). The following applies: HCT116 viability after GSK3B inhibitor, at 20 µM, stronger effect = higher value.
Assay [4] can be described thus: inhibition of endothelial tube formation, primary screen, imaging, VEGF stimulated, CD31 staining, tube area, NPC library (AID 1117340;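 active = compound that reduces growth-factor-driven endothelial tube area in a mixed cell culture, no cutoff stated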). The note with it: VEGF-stimulated ADSC/ECFC co-culture, at 10 µM, stronger effect = higher value.
Assay [5] can be described thus: GLP1 release stimulators, primary, NCI-H716, NPC library (AID 1117341;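 active = compound raises GLP1 secretion from the human gut endocrine cells, with no numeric limit stated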). The note with it: NCI-H716 cells, at 10 µM, stronger effect = higher value.
Assay [6] can be described thus: HCT116 colon cancer cell growth inhibition, primary screen, CellTiter-Glo luminescence, NPC library (AID 1117342;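 active = compounds that lower survival of HCT116 colon cancer cells in the luminescence readout, no numeric limit stated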). The following applies: at 20 µM (top of the series). In general terms: ATP-based viability assays read luminescence as a measure of living cells.
The nature of assay [7]: reduced SW480 viability measured with CellTiter-Glo, NPC library, primary (AID 1117343;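 active = compounds that lower viability of the colon cancer cells in the luminescence readout, with no numeric limit stated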). The note with it: CellTiter-Glo luminescence; at 20 µM (top of the series).
Assay [8] is described as follows: NPC library primary testing for decreased DLD-1 cell viability via CellTiter-Glo (AID 1117346;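 active = compounds that lower survival of DLD-1 colon cancer cells in the luminescence readout, no cutoff given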). The following applies: DLD-1 viability, CellTiter-Glo luminescence; at 20 µM (top of the series).
Assay [9] deals with 6-phosphogluconate dehydrogenase, decarboxylating (Homo sapiens) (UniProt P52209). The assay is described as follows: inhibition of human phosphogluconate dehydrogenase – biochemical, recombinant enzyme, NADPH absorbance, primary screen (AID 1159550;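 active = at least 20% inhibition of 6-phosphogluconate dehydrogenase activity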). The following applies: recombinant 6PGD, NADPH absorbance 341 nm; at 10 µM; stronger effect = higher value.
The nature of assay [10]: EMT-state selective cytotoxicity in co-culture – imaging, PC-3E GFP, TEM4-18 mCherry, primary screen (AID 1345086;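 active = compounds killing one labelled cell type while sparing the other, by normalised counts and ratio limits, not self-fluorescent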;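 as to all read-outs here: cells exposed to compound for 72 h before imaging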;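 as to red/green cell ratio (normalised): normalised mesenchymal count divided by normalised epithelial count so high means epithelial killing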). The note with it: PC-3E GFP / TEM4-18 mCherry co-culture, imaging cell counts, at 1 µM; for red/green cell ratio (normalised): actives lie on both sides, counts scaled to control wells, 1 = unselective.
A short description of assay [11]: MELAS cybrid and Rieske KO viability enhancers – cell-based, MELAS cybrids, Rieske KO mouse fibroblasts, CellTiter-Glo, primary screen (AID 1508586;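 active = mean z-score across replicates of 1.96 or higher in either the MELAS or the Rieske mutant cell line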;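 also: z relative to plate mean and SD of compound and empty wells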). The following applies: low glucose.
The target of assay [12] is NAD(+) hydrolase SARM1 (Homo sapiens) (UniProt Q6SZW1). As to the kind of experiment: blocking NAD cleavage by SARM1 SAM-TIR – cell lysate, NAD-Glo luminescence (AID 1508614;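 active = compound whose remaining NAD level is above about 45 nM, limit read from the data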;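 also: higher remaining NAD means stronger inhibition of SARM1 NADase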). The note with it: SAM-TIR HEK293T lysate NADase, at 1 µM, stronger effect = higher value.
Assay [13] relates to F380Y. As to the kind of experiment: BK channel mutant inhibitors and activators – cell-based, U2OS BacMam, thallium flux, beta subunits, selectivity assay, profiling panel (AID 1259406).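 Also: initial slope of Thallos dye fluorescence rise after thallium is added; log ratio against the mean of 0.3% DMSO vehicle wells on the same plate.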 The following applies: U2OS BacMam BK variants, at 30 µM.
Assay [14] relates to F380Y/beta1. The assay is described as above. The note with it: U2OS BacMam BK variants, at 30 µM.
Assay [15] relates to F380Y/beta2Delta. Described as above. The note with it: U2OS BacMam BK variants, at 30 µM.
Assay [16] has as its system F380Y/beta4. The assay is described as above. The note with it: U2OS BacMam BK variants, at 30 µM.
In assay [17] the target is Calcium-activated potassium channel subunit alpha-1 (Homo sapiens) + Leucine-rich repeat-containing protein 26 (Homo sapiens) (UniProt Q12791+Q2I0M4). Described as above. The note with it: U2OS BacMam BK variants, F380Y/Slo1WT/gamma1, at 30 µM.
In assay [18] the test system is R275C. Described as above. The following applies: U2OS BacMam BK variants, at 30 µM.
Setting [19] is: measured here: epithelial PC-3E GFP cell survival.
Where [20] appears, read: measured here: mesenchymal TEM4-18 mCherry cell survival.
Where [21] appears, read: MELAS cybrid survival, CellTiter-Glo 48 h, stronger effect = higher value.
The mark [22] stands for this setting: Rieske KO mouse fibroblast survival, CellTiter-Glo 72 h.

Values joined by “and” are separate entries in the source; they are usually repeats but may differ in a detail not shown here. Identical values can stand only once. A structure can be active in one record and inactive in another. Active and inactive are the calls of the source.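 The calls were made as follows, unless noted: active = thallium flux through the channel raised or lowered by more than 3 SD from vehicle-only wells, actives on both sides; inactive = the rest.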

NAD(+) hydrolase SARM1 (Homo sapiens), sequence (Q6SZW1 whole entry, looked up): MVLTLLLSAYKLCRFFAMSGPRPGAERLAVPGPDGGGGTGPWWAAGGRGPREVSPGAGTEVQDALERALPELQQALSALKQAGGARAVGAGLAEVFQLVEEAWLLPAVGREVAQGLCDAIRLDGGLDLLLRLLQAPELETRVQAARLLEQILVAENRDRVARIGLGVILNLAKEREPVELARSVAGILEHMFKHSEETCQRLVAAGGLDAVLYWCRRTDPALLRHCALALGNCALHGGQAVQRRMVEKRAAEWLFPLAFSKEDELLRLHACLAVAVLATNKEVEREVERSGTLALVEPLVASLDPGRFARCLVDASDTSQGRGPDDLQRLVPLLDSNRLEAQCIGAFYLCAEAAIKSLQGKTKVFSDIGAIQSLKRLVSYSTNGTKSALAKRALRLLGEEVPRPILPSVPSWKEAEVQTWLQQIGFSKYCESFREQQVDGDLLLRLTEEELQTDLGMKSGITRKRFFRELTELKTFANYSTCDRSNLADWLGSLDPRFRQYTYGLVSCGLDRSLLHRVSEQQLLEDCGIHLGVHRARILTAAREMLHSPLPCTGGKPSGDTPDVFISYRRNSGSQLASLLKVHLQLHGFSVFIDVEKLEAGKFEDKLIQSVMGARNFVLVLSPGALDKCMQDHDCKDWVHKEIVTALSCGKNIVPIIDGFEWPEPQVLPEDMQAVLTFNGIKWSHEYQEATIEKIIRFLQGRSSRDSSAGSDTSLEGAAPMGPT
6-phosphogluconate dehydrogenase, decarboxylating (Homo sapiens), sequence (P52209 whole entry, looked up): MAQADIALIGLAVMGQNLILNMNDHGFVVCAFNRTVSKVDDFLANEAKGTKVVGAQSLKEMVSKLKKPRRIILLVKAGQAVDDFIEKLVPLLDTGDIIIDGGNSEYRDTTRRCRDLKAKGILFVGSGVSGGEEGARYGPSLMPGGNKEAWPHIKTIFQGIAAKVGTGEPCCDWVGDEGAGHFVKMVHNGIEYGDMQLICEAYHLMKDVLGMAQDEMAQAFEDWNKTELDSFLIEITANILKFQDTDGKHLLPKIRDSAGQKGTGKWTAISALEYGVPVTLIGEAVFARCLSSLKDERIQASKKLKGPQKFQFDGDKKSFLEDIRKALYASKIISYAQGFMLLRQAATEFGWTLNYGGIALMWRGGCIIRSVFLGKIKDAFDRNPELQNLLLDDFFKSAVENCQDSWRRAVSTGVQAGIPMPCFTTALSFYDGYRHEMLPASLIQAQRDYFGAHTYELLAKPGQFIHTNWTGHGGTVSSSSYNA
Calcium-activated potassium channel subunit alpha-1 (Homo sapiens) + Leucine-rich repeat-containing protein 26 (Homo sapiens), sequence (Q2I0M4 whole entry, looked up, one chain of several): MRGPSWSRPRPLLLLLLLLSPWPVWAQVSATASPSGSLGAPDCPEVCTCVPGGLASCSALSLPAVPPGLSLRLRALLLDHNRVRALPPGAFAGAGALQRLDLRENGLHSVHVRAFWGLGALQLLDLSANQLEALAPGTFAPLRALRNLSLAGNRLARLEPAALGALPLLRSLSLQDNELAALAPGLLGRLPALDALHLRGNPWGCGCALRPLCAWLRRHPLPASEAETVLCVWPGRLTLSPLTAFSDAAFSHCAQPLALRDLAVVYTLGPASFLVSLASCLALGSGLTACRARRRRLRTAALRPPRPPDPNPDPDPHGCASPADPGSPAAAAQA

Broadly, the inhibition is the relative decrease from the control value, in per cent. Regarding `OCCN1CCN(CCCN2c3ccccc3Sc3ccc(Cl)cc32)CC1`, the nuclear beta-catenin stimulation in [1] (at 10 µM) is 73.5% (active); in assay [1] (stimulation, at 2 µM), 2.8%. In assay [2], the insulin secretion stimulation is 3.5% (inactive). For the same compound, the viability decrease in assay [3] was 99.5% (active). Further, in [4], the tube area decrease is 104% (active). The GLP1 secretion stimulation in assay [5] was 45% (active). The inhibition of viability in [6] is 100% (active). Also, the viability decrease (inhibition) was 116% (active) in assay [7] and 101% (active) in assay [8]. Besides, in assay [9], the inhibition is 10.3% (inactive). The red/green cell ratio (normalised) in assay [10] was 1.35 (inactive). Moreover, the results for the normalised cell number in assay [10] (setting [19]) and in assay [10] (setting [20]) were 0.97 and 1.32, respectively. Besides, the results for the z-score in [11] (setting [21]) and in assay [11] (setting [22]) were 0.299 (inactive) and 0.539, respectively. Besides, the remaining NAD in assay [12] is 10 nM (inactive). The log fold change Tl+ flux in [13] was 0.23 (active); in assay [14] it was 0.097 (inactive); in assay [15], 0.336 (active); in assay [16], 0.284 (active); in assay [17] it was -0.0145 (inactive); in assay [18], -0.201 (active).
Turning to `CN(C)CCCN1c2ccccc2CCc2ccccc21`, the nuclear beta-catenin stimulation in [1] (at 10 µM) is 0.8% (inactive); in [1] (stimulation, at 2 µM), -0.2%. Further, the insulin secretion stimulation in assay [2] is 5.55% (inactive). The viability decrease in assay [3] was 57.9% (active). Further, the tube area decrease in assay [4] was 0.8% (inactive). Besides, the GLP1 secretion stimulation in [5] was 10% (inactive). In addition, the inhibition of viability in assay [6] is 36.7% (inactive). For the same compound, the viability decrease (inhibition) in assay [7] is 70.5% (active); in assay [8], -1.6% (inactive). In addition, in assay [9], the inhibition was 2.5% (inactive). Further, the red/green cell ratio (normalised) in [10] is 1.07 (inactive). Besides, the normalised cell number in assay [10] (setting [19]) amounted to 1.07; in [10] (setting [20]), 1.14. Moreover, the z-score in [11] (setting [21]) is -0.849 (inactive) and -0.557 (inactive); in [11] (setting [22]) it was 0.136 and -0.674. Also, in assay [12], the remaining NAD was 10 nM (inactive). The log fold change Tl+ flux in [13] is 0.14 (active); in assay [14], 0.0217 (inactive); in [15] it was 0.118 (active); in assay [16] it was 0.133 (active); in assay [17], 0.0488 (inactive); in [18], 0.0455 (inactive).
As for `CCN(CC)CCNC(=O)c1ccc(N)cc1`, the nuclear beta-catenin stimulation was 1.2% (inactive) in assay [1] (at 10 µM) and 2.4% in assay [1] (stimulation, at 2 µM). The insulin secretion stimulation in assay [2] is 1.1% (inactive). Moreover, the viability decrease in assay [3] was 1.4% (inactive). Besides, the tube area decrease in assay [4] was 8.7% (inactive). Further, in assay [5], the GLP1 secretion stimulation is 2.8% (inactive). Further, the inhibition of viability in assay [6] is 15.3% (inactive). For the same compound, the viability decrease (inhibition) was -11.5% (inactive) in assay [7] and -4.7% (inactive) in assay [8]. Besides, the inhibition in [9] was 13.2% (inactive). In addition, the red/green cell ratio (normalised) in [10] was 0.9 (inactive). Moreover, the normalised cell number is 0.66 in assay [10] (setting [19]) and 0.59 in [10] (setting [20]). The z-score is -0.241 (inactive) and -0.159 (inactive) and 0.703 (inactive) in assay [11] (setting [21]); -0.144 and -0.31 and 0.675 in assay [11] (setting [22]). For the same compound, the remaining NAD in [12] is 10 nM (inactive). For the same compound, the log fold change Tl+ flux in [13] is -0.0589 (inactive); in assay [14], 0.0223 (inactive); in assay [15], 0.0202 (inactive); in [16] it was 0.0227 (inactive); in [17], 0.0259 (inactive); in [18], 0.0572 (inactive).
Turning to `CCN(CC)CCOC(=O)C1(C2CCCCC2)CCCCC1`, the nuclear beta-catenin stimulation was 2.1% (inactive) in assay [1] (at 10 µM) and 1.1% in [1] (stimulation, at 2 µM). In assay [2], the insulin secretion stimulation is 6.9% (inactive). For the same compound, the viability decrease in assay [3] is -64.7% (inactive). Moreover, in assay [4], the tube area decrease was -0.9% (inactive). Also, the GLP1 secretion stimulation in [5] was 5.4% (inactive). In assay [6], the inhibition of viability is 36.5% (inactive). The viability decrease (inhibition) in assay [7] is 84.8% (active); in assay [8], 34.2% (inactive). Moreover, in [9], the inhibition was 11.5% (inactive). Moreover, the red/green cell ratio (normalised) in assay [10] is 1.32 (inactive). Besides, the normalised cell number in assay [10] (setting [19]) was determined as 1.25; in assay [10] (setting [20]), 1.66. Further, the z-score in assay [11] (setting [21]) was 0.288 (inactive) and 0.358 (inactive); in assay [11] (setting [22]), -0.235 and -0.17. Besides, in assay [12], the remaining NAD is 10 nM (inactive). Besides, the log fold change Tl+ flux in [13] was 0.0289 (inactive); in assay [14] it was -0.0697 (inactive); in [15] it was 0.0166 (inactive); in [16], -0.0157 (inactive); in assay [17] it was -0.023 (inactive); in assay [18], -0.00463 (inactive).
Turning to `Cc1ccc(S(=O)(=O)NC(=O)NN2CCCCCC2)cc1`, the nuclear beta-catenin stimulation is 0.5% (inactive) in assay [1] (at 10 µM) and -0.9% in assay [1] (stimulation, at 2 µM). Also, in assay [2], the insulin secretion stimulation is 60.9% (active). In assay [3], the viability decrease is -7% (inactive). Further, the tube area decrease in [4] is -13.2% (inactive). For the same compound, in [5], the GLP1 secretion stimulation is 1.4% (inactive). The inhibition of viability in [6] is -14.9% (inactive). In addition, the values for the viability decrease (inhibition) in [7] and in assay [8] were -1.7% (inactive) and 4.8% (inactive), respectively. Further, in assay [9], the inhibition is 16.2% (inactive). Besides, the red/green cell ratio (normalised) in assay [10] was 1.04 (inactive). In addition, the normalised cell number in [10] (setting [19]) stood at 1.09; in [10] (setting [20]), 1.13. Also, the z-score is -0.943 (inactive) and -0.476 (inactive) in assay [11] (setting [21]); -0.174 and -0.295 in [11] (setting [22]). Moreover, in assay [12], the remaining NAD is 10 nM (inactive). Besides, the log fold change Tl+ flux is -0.0421 (inactive) in assay [13]; 0.00805 (inactive) in assay [14]; -0.0238 (inactive) in [15]; -0.0504 (inactive) in assay [16]; 0.0367 (inactive) in [17]; -0.0622 (inactive) in [18].
In the case of `O=C1NC(=O)C(c2ccccc2)(c2ccccc2)N1`, the nuclear beta-catenin stimulation was 0.1% (inactive) in [1] (at 10 µM) and 0.8% in assay [1] (stimulation, at 2 µM). For the same compound, the insulin secretion stimulation in [2] is -0.3% (inactive). Further, the viability decrease in assay [3] was 7% (inactive). Further, the tube area decrease in assay [4] is -8.6% (inactive). In addition, in assay [5], the GLP1 secretion stimulation is 3.3% (inactive). Moreover, in assay [6], the inhibition of viability was 0.15% (inactive). For the same compound, the results for the viability decrease (inhibition) in [7] and in assay [8] were 45.8% (inactive) and -0.3% (inactive), respectively. In addition, in [9], the inhibition was 6.59% (inactive). Besides, the red/green cell ratio (normalised) in [10] was 0.93 (inactive). For the same compound, the figures for the normalised cell number in assay [10] (setting [19]) and in assay [10] (setting [20]) were 1.07 and 0.99, respectively. Moreover, the z-score in assay [11] (setting [21]) is 2.18 (active) and -0.393 (inactive); in assay [11] (setting [22]) it was -1.75 and 0.128. Besides, the remaining NAD in assay [12] was 10 nM (inactive). The log fold change Tl+ flux in assay [13] was 0.0665 (inactive); in assay [14] it was 0.0354 (inactive); in assay [15], -0.01 (inactive); in assay [16], 0.0289 (inactive); in [17], -0.0118 (inactive); in assay [18] it was -0.00405 (inactive).
